Source: PubChem (NMMLSC)
BoNT-F LC inh – BoNT F light chain protease inhibition | Multiplex microsphere protease cleavage assay, flow cytometry | inhibition, % at 10 µM | 360,000 tested, 0.22% active | AID 588497; in the data active = inhibition above about 35%, passing the limit was not always enough; inconclusive = no clear call, values can overlap the other calls
BoNT-A LC inh2 – BoNT A light chain protease inhibition | 360,000 tested, 0.17% active | multiplex microsphere protease substrate cleavage, flow cytometry | inhibition, % at 10 µM | AID 588499
Anthrax LF inh2 – blocks Bacillus anthracis lethal factor protease; P15917; multiplex microsphere protease cleavage assay, LF; inhibition, % at 10 µM; 360,000 tested, 0.12% active
Target sequence (P15917 whole entry, looked up): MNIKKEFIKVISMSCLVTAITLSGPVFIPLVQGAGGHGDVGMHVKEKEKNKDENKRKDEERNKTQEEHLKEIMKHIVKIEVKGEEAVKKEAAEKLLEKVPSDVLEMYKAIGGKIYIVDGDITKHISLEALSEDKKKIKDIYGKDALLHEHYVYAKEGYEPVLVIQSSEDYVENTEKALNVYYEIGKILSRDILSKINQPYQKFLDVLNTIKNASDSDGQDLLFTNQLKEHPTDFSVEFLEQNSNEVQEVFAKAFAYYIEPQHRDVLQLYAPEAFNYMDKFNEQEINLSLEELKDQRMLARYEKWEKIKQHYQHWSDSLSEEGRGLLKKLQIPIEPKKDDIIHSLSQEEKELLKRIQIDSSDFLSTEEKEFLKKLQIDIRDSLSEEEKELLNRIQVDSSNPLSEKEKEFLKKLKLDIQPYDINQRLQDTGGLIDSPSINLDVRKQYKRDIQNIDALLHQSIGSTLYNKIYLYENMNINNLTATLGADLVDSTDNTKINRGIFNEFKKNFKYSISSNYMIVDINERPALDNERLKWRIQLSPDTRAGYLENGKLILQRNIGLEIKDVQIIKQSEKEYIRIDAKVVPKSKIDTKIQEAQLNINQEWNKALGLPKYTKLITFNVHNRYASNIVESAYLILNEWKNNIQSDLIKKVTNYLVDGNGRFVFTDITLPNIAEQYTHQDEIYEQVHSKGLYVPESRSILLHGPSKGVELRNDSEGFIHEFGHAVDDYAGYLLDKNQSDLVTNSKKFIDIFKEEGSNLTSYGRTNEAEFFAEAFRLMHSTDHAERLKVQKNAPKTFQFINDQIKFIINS
Bead autofluor – compound fluorescence in toxin protease inhibitor counterscreen; compound autofluorescence counterscreen, microsphere flow cytometry; stronger effect = higher value; fluorescence intensity (test concentration not listed); 360,000 tested, 3.1% active; AID 624483; in the data active = fluorescence intensity above about 16000; inconclusive = no clear call, values can overlap the other calls
A number is an active result; – = inactive; ? = inconclusive. The list is not random: actives were taken first. Their share in the collection is about 3.5%. Rule as the data show it, unless noted: active = inhibition above about 30%; inconclusive = no clear call, values can overlap the other calls; inactive = below that.

SMILES	BoNT-F LC inh	BoNT-A LC inh2	Anthrax LF inh2	Bead autofluor
COC(=O)c1cn(CC(=O)Nc2ccccc2C)c2ccccc12	–	–	–	–
Cn1c(C=O)c(C#Cc2ccccc2)c2ccccc21	–	–	–	–
CC(C)C(C)NC(=O)COc1ccc(-c2ccccc2)cc1 (centres undefined)	–	–	–	–
Cc1coc(NC(=O)CSc2nc(-c3ccc(Cl)cc3)cc(C(F)(F)F)c2C#N)n1	–	–	–	16407
COc1cccc(/C=C/C(=O)OCC(=O)NC2CC2)c1OC	–	–	–	–
COc1ccc(CCn2c(Br)nc3c2c(=O)[nH]c(=O)n3C)cc1	–	–	–	17013
COc1ccc(C2C3=C(CC(C)(C)CC3=O)Nc3c2c(=O)[nH]c(=O)n3Cc2ccccc2)cc1OC (centres undefined)	–	–	–	23655
CC(=O)N1C(=O)NC(c2ccccc2)=C([N+](=O)[O-])C1c1ccccc1 (centres undefined)	–	–	33	–
Cc1ccc(S(=O)(=O)N(Cc2ccccc2)c2ccccc2C(=O)Nc2ccccc2C(=O)NCc2ccco2)cc1	–	–	–	–
CCSc1ncnc2sc3c(c12)CCC3	–	–	–	20242
CCOC(=O)C1=C(COC(=O)c2ccc(Br)o2)NC(=O)NC1C (centres undefined)	–	–	–	–
Cn1ccc2c(-c3cccc(C=O)c3F)cc3c(c21)C1CCC3C1 (centres undefined)	–	–	–	–
COCCn1c(SC(C)C(=O)NCC2CCCO2)nc2scc(-c3ccc(F)cc3)c2c1=O (centres undefined)	?	–	–	?
COc1ccc(CCNC(=O)c2cc(-c3ccccc3OC)on2)cc1OC	–	?	–	24479
CCOc1c(Cl)cc(CNC(C)(C)CC(C)(C)C)cc1OC	–	–	–	21728
Cc1ccc(C)n1-c1ccc(-n2cnnn2)cc1	–	–	–	16233
COc1ccc(OC)c(NC(=O)Nc2ccc(Cl)cc2)c1	–	–	–	–
CCCCCCc1cc2cc(-c3nnc(-c4ccccc4O)o3)c(=O)oc2cc1O	–	–	–	–
O=C1C=C(NCCOC23CC4CC(CC(C4)C2)C3)C2(CCCCC2)O1	–	–	–	–
CC1(C)NC(=O)N(CCCCOc2ccc(Cl)cc2C=O)C1=O	–	–	–	–
N#Cc1c(N)n(C2OC(CO)C(O)C2O)c2ncnc(N)c12 (centres undefined)	–	–	–	–
Cc1ccc(-c2nc3ccc(Br)cn3c2Cc2cccc(F)c2)cc1	–	–	–	–
O=C(NC(=S)Nc1ccc2c(c1)OCCO2)c1ccccc1	–	?	–	25451
CC(C)C1Cc2c(C#N)c(N)sc(=S)c2CO1 (centres undefined)	–	72	47	–
Nc1cc(=O)[nH]c(=O)n1-c1cccc(F)c1	–	–	–	–
SMILES	BoNT-F LC inh	BoNT-A LC inh2	Anthrax LF inh2	Bead autofluor
Cc1ccc(-c2nn3c(C)nnc3s2)cc1NC(=O)c1ccc(-c2ccc(Cl)cc2Cl)o1	–	?	–	16181
CC(=O)c1sc2nc(C)cc(C)c2c1N	–	–	–	21807
Cc1oc(-c2ccccc2F)nc1CSCC(=O)NCc1ccc2c(c1)OCO2	–	–	–	20539
CN1C(=O)C(CCC(=O)O)NC1=S (centres undefined)	–	–	–	–
CC(=O)Nc1ccc(NC(=O)C(F)(F)F)cc1	–	?	–	22771
O=c1[nH]c(=O)n(Cc2ccc(F)cc2)c(O)c1C=NCCCn1ccnc1	–	–	–	20628
COCCNc1c2c(nc3c(-c4ccccc4)c(C)nn13)CCCC2	–	–	–	23437
CCNC(=S)N/N=C/c1ccc(OCC(=O)Nc2ccc(OC)cc2)c(OC)c1	–	–	–	–
Cc1cc(NC(=O)COC(=O)[C@@H](NS(=O)(=O)c2ccc(Br)cc2)C(C)C)no1	–	–	–	–
O=c1c2ccccc2nc(-c2ccco2)n1Cc1ccccc1	–	–	–	–
C/C(=N\NC(N)=S)C1(C)CC2(CC(C)(C)OC2=O)C(=O)O1 (centres undefined)	–	–	–	–
CCOC(=O)C1CCN(Cc2ccc(F)cc2)CC1	–	–	–	16511
N=c1n(-c2ccccc2)c(O)cc(=O)n1-c1ccccc1	–	–	–	22975
Cn1c(=O)c(-c2ccccc2N)nc2ccccc21	–	–	–	20647
COc1ccc(-c2nnc(NC(=O)c3cc(C)on3)s2)cc1	–	?	–	17016
Cc1cccc(N2C(=O)CC(N(C(=O)c3ccco3)c3cccc(C)c3)C2=O)c1 (centres undefined)	–	?	–	17561
Cc1ccc(S(=O)(=O)Nc2ccc3c(c2)nc2n3CCN(Cc3ccccc3)C2)cc1	–	–	–	18646
COc1ccc(NC(=O)C2CC(=O)OC2c2ccccc2)cc1 (centres undefined)	–	–	–	–
CCOC(=O)C1CCN(Cc2ccc(C(=O)OC)cc2)CC1	–	–	–	23791
CN(C(=O)c1cccc(NC(=O)Cc2cccc(NC(=O)C3CCCN(C(=O)C4CCCCC4)C3)c2)c1)C1CCC1 (centres undefined)	–	–	–	–
CN(CC(=O)Nc1cccc(F)c1)CC(=O)N(C)CC(=O)Nc1ccccc1Br	–	–	–	–
COCCCn1c(=S)[nH]c2ccc(N3CCOCC3)cc2c1=O	–	–	–	18662
Nn1c(SCC(=O)Nc2nccs2)nnc1-c1cccnc1	–	–	–	–
CCCCOc1ccc(C(=O)NCC2(c3ccccc3)CCOCC2)cc1	–	?	–	22415
NC(Cc1ccc(Cl)cc1)c1csc(Nc2ccc(C(=O)NCCCO)cn2)n1 (centres undefined)	–	–	–	–
SMILES	BoNT-F LC inh	BoNT-A LC inh2	Anthrax LF inh2	Bead autofluor
O=C1Nc2ccccc2/C1=C/c1ccccc1F	–	–	–	–
[N-]=[N+]=NCC/C=C\C1NS(=O)(=O)OCC1O (centres undefined)	–	–	–	–
COC(=O)C1CN(C(=O)COc2ccc(C)c(C)c2)c2ccccc2O1 (centres undefined)	?	–	–	–
Cc1cccc(-n2c(-c3csc(C(C)C)c3)n[nH]c2=S)c1	–	–	–	20031
CN(C(=O)COC(=O)C1CCN(S(=O)(=O)c2cccs2)CC1)C1CCS(=O)(=O)C1 (centres undefined)	–	?	–	20892
CC(C)c1ccc(Nc2n[nH]c(=S)s2)cc1	–	–	–	–
Cc1cc(C)cc(NC(=O)c2ccc(CSc3nnnn3C)cc2)c1	–	–	–	–
CCOc1c(Cl)cc(CNc2ccc(N3CCCC3)cc2)cc1OC	–	–	–	–
Cc1cc(C)c(NC(=O)CN(C)C(=O)CNC(=O)c2cccs2)c(C)c1	–	–	–	–
O=C(NC1CCCC1)C(c1ccc(F)cc1)N(Cc1ccccc1)C(=O)c1csnn1 (centres undefined)	–	–	–	–
Cc1nn(Cc2ccccc2)c(C)c1NC(=O)c1cc(-c2ccco2)on1	–	–	–	20385
O=S(=O)(Nc1ccc2c(c1)nc1n2CCN(Cc2ccccc2)C1)c1ccc(F)cc1	–	–	–	24166
CN(C)C=Nc1c(Br)cc(Br)c2nonc12	?	71	–	–
CCOc1ccc(CCn2c(-c3ccco3)nc3ccccc3c2=O)cc1OCC	–	–	–	16599
Cc1oc2ccc(O)c(CN3CCOCC3)c2c1C(=O)c1ccc(Cl)cc1	–	–	–	23586
CCc1cc(-c2n[nH]c(=S)n2C(C)c2ccccc2)cs1 (centres undefined)	–	–	–	21656
Cn1c(-c2ccccc2)n[nH]c1=S	–	–	–	–
